The list is not random: actives were taken first. Their share in the collection is about 1.1%.
BioA inh = M. tuberculosis BioA enzyme inhibitors, primary screen, biochemical, plate reader, single point, HTS; 7,8-diaminopelargonic acid synthase BioA (Mycobacterium tuberculosis); purified M. tuberculosis BioA enzyme; inhibition, % at 9.99 µM; 0.096% of 360,000 active; AID 602481, 2012; in the data active = inhibition above about 40%
Mtb betalactam = beta-lactam sensitization of Mtb H37Rv, H37Rv. M. tuberculosis H37Rv growth with meropenem, percent inhibition. inhibition, % at 25 µM. 0.27% of 330,000 active. AID 434955, 2010;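 note: growth measured after seven days incubation then overnight dye step; 0% = bacteria only wells and 100% = bacteria with antibiotic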
Yp Topo-I inh = Yersinia pestis topoisomerase I inhibitors, primary screen, biochemical, cleavage product accumulation, plate reader, single point | DNA topoisomerase I (Yersinia pestis CO92) | Y. pestis Topo-I cleavage product accumulation | activity, % at 10 µM | 0.064% of 360,000 active; in the data active = activity above about 50%, passing the limit was not always enough
CCHF vOTU inh = CCHFV vOTU protease inhibitors, primary screen, biochemical, Pep-AMC substrate, fluorescence | 0.55% of 370,000 active | Crimean-Congo hemorrhagic fever virus L polyprotein viral ovarian tumor (vOTU) protease … | AID 651958, 2012 | inhibition, % at 11.5 µM; in the data active = inhibition above about 30%; note: 0% = vehicle wells with enzyme and 100% = no enzyme wells
RecA splice inh = Mtb RecA intein splicing inhibitors, primary screen, biochemical, fluorescence, HTS; 0.75% of 290,000 active; inhibition, % (no concentration beside the values); cell-free RecA intein splicing; Protein RecA (Mycobacterium tuberculosis (strain ATCC 25618 / H37Rv)), P9WHJ3; in the data active = inhibition above about 30%;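 note: 0% = vehicle wells and 100% = reference inhibitor control wells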
Target sequence (P9WHJ3 whole entry, looked up, canonical isoform): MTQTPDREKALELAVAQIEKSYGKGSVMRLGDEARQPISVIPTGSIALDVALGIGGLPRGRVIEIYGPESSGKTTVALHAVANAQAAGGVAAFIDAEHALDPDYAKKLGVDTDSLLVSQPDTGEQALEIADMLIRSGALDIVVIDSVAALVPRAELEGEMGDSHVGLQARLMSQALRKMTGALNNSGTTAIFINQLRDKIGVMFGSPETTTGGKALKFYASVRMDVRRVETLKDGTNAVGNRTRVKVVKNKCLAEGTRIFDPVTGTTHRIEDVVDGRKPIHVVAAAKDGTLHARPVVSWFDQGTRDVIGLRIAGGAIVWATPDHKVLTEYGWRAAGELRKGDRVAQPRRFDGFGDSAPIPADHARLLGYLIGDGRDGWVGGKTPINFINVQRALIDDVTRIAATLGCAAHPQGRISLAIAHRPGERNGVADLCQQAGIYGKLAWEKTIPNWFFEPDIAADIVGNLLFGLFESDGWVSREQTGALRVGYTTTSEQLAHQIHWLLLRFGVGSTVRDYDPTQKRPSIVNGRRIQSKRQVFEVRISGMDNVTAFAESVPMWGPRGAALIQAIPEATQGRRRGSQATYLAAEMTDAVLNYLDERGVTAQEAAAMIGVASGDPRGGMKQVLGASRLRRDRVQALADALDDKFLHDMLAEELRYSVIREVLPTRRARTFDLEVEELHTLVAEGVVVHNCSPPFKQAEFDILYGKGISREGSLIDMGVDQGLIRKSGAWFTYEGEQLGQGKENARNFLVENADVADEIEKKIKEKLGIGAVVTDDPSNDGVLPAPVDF
BJeLR viability = MLPCN primary cell-based screen for lethality selective to Ras in HRASV12 cells; BJeLR (HRASV12) viability, CellTiter-Glo ATP luminescence, 48 h; 0.17% of 300,000 active; inhibition, % (concentration not given with the values); in the data active = inhibition above about 50%
GFP chromophore = counter-screen: blocks GFP chromophore formation, dose response, counter-screen, biochemical, fluorescence, homogeneous. shares compounds with RecA splice inh. cell-free GFP chromophore formation. EC50, µM. 83% of 2,100 active. AID 434968, 2010
The depositor's hits bear a star; u = inconclusive; x = no result given. Unless noted, the rule behind the calls is not given here.

SMILES	BioA inh	Mtb betalactam	Yp Topo-I inh	CCHF vOTU inh	RecA splice inh	BJeLR viability	GFP chromophore
CCc1cccc(OCC(=O)Nc2c[nH]c(=O)[nH]c2=O)c1	x	6.2	10.3	0.6	-0.9	-5.3	x
CC1=NN(c2cccc(F)c2)C(=O)/C1=C/c1ccc(N(C)C)cc1	-0.1	-0.9	4.3	-0.2	0.7	3.5	x
CCCn1c(CC)nc([N+](=O)[O-])c1S(=O)(=O)c1ccccc1	-2.6	96.8	-6.3	-2.9	46.2*	1.2	>38
C[C@@H]1CN([C@@H](C)CO)C(=O)c2cc(NC(=O)Cc3ccccc3)ccc2O[C@@H](C)CCCCO[C@H]1CN(C)C(=O)c1ccccc1	0.1	x	x	x	x	x	x
CC(C)S(=O)(=O)C1=NSC2=NC(=O)/C(=C\c3ccc(OC(=O)c4ccco4)cc3)C(=N)N21	0.8	94.4	-0.9	13.1	34.4*	3.7	>38
CS(=O)(=O)c1nc(-c2ccco2)cc(C(F)(F)F)n1	x	100.3	x	x	39.9*	14.2	>38
CC1(Cc2cc(Cl)ccc2C(F)(F)F)C(=O)Nc2ccc(-c3ccc(F)c(Cl)c3)cc21 (stereo unspecified)	-1.1	x	-4.7	20.4	x	x	x
COc1cc(C(C(=O)NC2CCCCC2)N(CCN2CCOCC2)C(=O)C2COc3ccccc3O2)cc(OC)c1OC (stereo unspecified)	x	-1.3	-3.1	0.0	46.6*	4.7	>38
C[C@H]1CCCCO[C@@H](CN(C)Cc2ccccc2)[C@@H](C)CN([C@@H](C)CO)C(=O)c2cc(NC(=O)Nc3ccccc3)ccc2O1	0.6	x	x	x	x	x	x
COc1ccccc1-c1cc(C(F)(F)F)nc(S(=O)(=O)CCCC(=O)NCc2ccc(F)cc2)n1	x	-0.3	4.1	-4.2	47.4*	x	7.74*
CCCC#Cc1cnc2c(c1)C(=O)N([C@H](C)CO)C[C@H](C)[C@H](CN(C)Cc1ccncc1)O2	2.1	x	x	x	x	x	x
CCCCC[C@@H](C)N1C[C@H](COCc2ccccc2)Oc2cc(N3CC[C@@H](N(C)C)C3)ccc2S1(=O)=O	x	x	x	15.4	x	x	x
O=C(c1c[nH]c(C(=O)C(Cl)(Cl)Cl)c1)c1ccccc1Cl	x	-4.0	-8.1	7.9	31.9*	3.1	25*
Cc1[nH]nc2c1C(c1cccs1)C(C#N)=C(N)O2 (stereo unspecified)	x	0.7	10.2	-1.1	54.0*	-3.3	34.2*
C[C@@H]1CN([C@@H](C)CO)C(=O)c2cc(NS(=O)(=O)c3ccc(F)cc3)ccc2O[C@@H](C)CCCCO[C@H]1CN(C)C(=O)Nc1ccc(F)cc1	-0.9	x	x	x	x	x	x
Cc1ccccc1S(=O)(=O)N1[C@H](CO)[C@@H](c2ccc(-c3ccc(F)cc3)cc2)[C@@H]1C#N	-1.1	x	x	x	x	x	x
O=C(/C=C/c1ccc(F)cc1)NC(=S)N1CCCCC1c1cccnc1 (stereo unspecified)	3.9	-4.5	-4.7	-4.0	5.1	-0.6	x
Cc1nn(Cc2ccccc2)c2c1C(c1cccnc1)C(C#N)=C(N)O2 (stereo unspecified)	-0.1	-7.1	-1.8	-4.9	72.7*	-6.7	12.8*
N#Cc1c(-c2ccccc2)nc(SCC(=O)N2c3ccccc3Sc3ccccc32)[nH]c1=O	x	-6.3	27.6	32.6*	44.2*	2.0	10.4*
CCCOc1cc(N)ccc1C(=O)OCCN(CC)CC	-0.9	-1.2	-4.4	-2.8	x	x	x
CC1=NN(c2ccccc2)C(=O)C1=Cc1ccccc1	-0.1	x	-3.5	17.3	x	x	x
CCCC(=O)OCCNc1cc(Sc2nccn2C)c2nonc2c1[N+](=O)[O-]	x	100.5	-1.3	27.2	90.2*	93.5*	3.88*
COc1ccc(/C=C2/C(=O)N(Cc3ccccc3)N=C2C)cc1	x	1.8	-1.0	1.0	59.3*	-8.0	7.3*
CN(C)c1ccc(C(=O)c2ccc(O)cc2O)cc1	-1.7	-1.1	-4.3	3.9	7.0	-10.7	x
COc1ccc(/C=C2/C(=O)N(c3cccc(F)c3)N=C2C)c(OC)c1	0.5	-1.6	-3.7	-3.9	46.1*	-2.2	>38
SMILES	BioA inh	Mtb betalactam	Yp Topo-I inh	CCHF vOTU inh	RecA splice inh	BJeLR viability	GFP chromophore
CCc1ccc(N2C(=O)C(Cl)=C(N3CCOCC3)C2=O)cc1	x	83.4	-1.8	-2.7	77.6*	2.3	5.28*
CCNC(=O)C[C@H]1CC[C@@H]2[C@@H](COc3ccc(NC(=O)Nc4ccc(Cl)cc4)cc3C(=O)N2C)O1	6.2	x	x	x	x	x	x
CC(C)c1ccc(S(=O)(=O)/N=C2\C=C(NS(=O)(=O)c3ccccc3)C(=O)c3ccccc32)cc1	3.8	14.1	6.7	67.7*	44.5*	6.7	6.7*
CCOc1cc(/C=C2\C(=O)N(c3ccc(C(N)=O)cc3)N=C2C)ccc1OC(=O)c1cccs1	5.5	88.7	2.9	x	94.1*	14.9	3.35*
CCC(=O)Nc1ccc(C(=O)CSc2nnc(-c3ccc(O)cc3)n2CC2CCCO2)cc1 (stereo unspecified)	x	-8.1	2.3	3.9	0.6	19.9	x
Cc1nn(Cc2ccccc2)c2c1C(c1ccncc1)C(C#N)=C(N)O2 (stereo unspecified)	x	-0.7	-13.2	3.5	67.3*	-1.7	18.4*
CNC(=O)C[C@H]1CC[C@@H]2[C@@H](COc3ccc(NC(=O)c4ccc5c(c4)OCO5)cc3C(=O)N2C)O1	2.1	x	x	x	x	x	x
C[C@@H]1CN([C@@H](C)CO)C(=O)c2cc(-c3cncnc3)cnc2O[C@@H]1CN(C)C(=O)Cc1ccccc1	-1.4	x	x	x	x	x	x
CC(=O)c1c(C)[nH]c(C(=O)CN(C)CC(=O)Nc2ccccc2Cl)c1C	12.4	-3.2	5.7	6.7	x	x	x
COc1cc(C(=O)CSc2nnc(-c3ccc(O)cc3)n2CC2CCCO2)ccc1NC(C)=O (stereo unspecified)	-1.8	-3.1	2.3	7.2	36.2*	4.5	>38
Cc1noc(C)c1NC(=O)Nc1ccc2c(c1)CC(=O)N([C@@H](C)CO)C[C@@H](C)[C@@H](CN(C)Cc1ccc(C(F)(F)F)cc1)O2	1.8	x	x	x	x	x	x
Cc1ccc(Sc2c(C)[nH]n(C(C)(C)C)c2=O)cc1	-2.3	-17.2	8.8	1.6	50.1*	1.8	39.7*
O=[N+]([O-])c1cc(Cl)ccc1N1CCCC1	-1.4	-0.1	-5.1	-14.6	-8.2	3.7	x
CCOc1cc(C(c2c(C)[nH][nH]c2=O)c2c(C)[nH][nH]c2=O)cc(Cl)c1O	3.2	6.3	2.1	-2.0	94.9*	-2.3	>38
CC(NC(=O)Cn1ncc(Cl)c(Cl)c1=O)C12CC3CC(CC(C3)C1)C2 (stereo unspecified)	x	-10.2	2.3	x	49.0*	-9.0	u
